Columns and labels:
Experiment in all cases: DAPPL (digital affinity profiling via proximity ligation, sequencing); 10 mM Tris-HCl pH 7.5, 50 mM NaCl, 1 mM DTT, 4% glycerol, room temperature, 30 min; GST-TFs on glutathione beads, 16-mer random dsDNA library, 0.1% formaldehyde crosslink after washing; high values mean tight binding
FEV = target: T1, FEV (Homo sapiens, UniProt Q99581 1-238); settings: protein: recombinant; tags: N-terminal GST; dsDNA, one strand shown
T1 sequence: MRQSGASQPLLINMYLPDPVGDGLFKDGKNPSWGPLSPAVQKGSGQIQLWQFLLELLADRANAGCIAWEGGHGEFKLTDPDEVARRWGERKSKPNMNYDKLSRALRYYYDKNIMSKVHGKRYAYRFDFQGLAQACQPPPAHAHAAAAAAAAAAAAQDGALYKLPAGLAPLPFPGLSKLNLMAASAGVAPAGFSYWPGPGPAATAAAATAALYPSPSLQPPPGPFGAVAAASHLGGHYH
How it was run: (§1)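 Pools of DNA-barcoded human transcription factors, expressed in yeast as GST fusions on glutathione beads and combined with a tag-only sample, were incubated with 200 nmole of a 16-mer random double-stranded DNA library. Incubation took 30 min at room temperature in Tris/NaCl/DTT/glycerol buffer and was followed by washing, 0.1% formaldehyde crosslinking, proximity ligation (BsaI/T4 ligase, 1 h, 37 °C), PCR amplification and sequencing on an Illumina NextSeq500. Binding signal is the ratio of a hexamer's read frequency for a factor to its frequency for the tag-only sample.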

ETV5 = ETV5 (Homo sapiens, UniProt P41161 1-510); settings: protein: recombinant; tags: N-terminal GST; dsDNA, one strand shown
How it was run: as §1

HSF1 = HSF1 (Homo sapiens, UniProt Q00613 1-529); settings: protein: recombinant; tags: N-terminal GST; chain copies: 3; dsDNA, one strand shown
How it was run: as §1

SPIC = target: T2, SPIC (Homo sapiens, UniProt Q8N5J4 1-248); settings: protein: recombinant; tags: N-terminal GST; dsDNA, one strand shown
T2 sequence: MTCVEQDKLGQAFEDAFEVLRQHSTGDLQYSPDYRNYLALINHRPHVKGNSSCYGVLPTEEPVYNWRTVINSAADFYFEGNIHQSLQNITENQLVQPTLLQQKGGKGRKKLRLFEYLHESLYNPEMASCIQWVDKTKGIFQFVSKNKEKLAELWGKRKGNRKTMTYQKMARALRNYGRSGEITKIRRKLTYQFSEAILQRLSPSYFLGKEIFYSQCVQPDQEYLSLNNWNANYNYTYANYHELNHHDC
How it was run: as §1

ELF4 = ELF4 (Homo sapiens, UniProt Q99607 1-663); settings: protein: recombinant; tags: N-terminal GST; dsDNA, one strand shown
How it was run: as §1

ELK4 = target: T3, ELK4 (Homo sapiens, UniProt P28324-2 1-405); settings: protein: recombinant; tags: N-terminal GST; dsDNA, one strand shown
T3 sequence: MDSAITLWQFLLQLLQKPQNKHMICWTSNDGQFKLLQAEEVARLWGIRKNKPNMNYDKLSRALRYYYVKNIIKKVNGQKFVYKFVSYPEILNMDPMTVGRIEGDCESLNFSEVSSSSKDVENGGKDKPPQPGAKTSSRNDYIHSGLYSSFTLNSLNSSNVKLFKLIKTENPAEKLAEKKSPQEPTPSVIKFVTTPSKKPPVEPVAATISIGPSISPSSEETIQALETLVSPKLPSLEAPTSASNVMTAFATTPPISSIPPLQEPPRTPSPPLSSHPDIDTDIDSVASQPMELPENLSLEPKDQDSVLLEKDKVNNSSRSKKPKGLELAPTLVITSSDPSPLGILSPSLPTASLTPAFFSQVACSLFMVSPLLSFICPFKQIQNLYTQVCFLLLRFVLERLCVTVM
How it was run: as §1

ETV2 = target: T4, ETV2 (Homo sapiens, UniProt O00321 1-342); settings: protein: recombinant; tags: N-terminal GST; dsDNA, one strand shown
T4 sequence: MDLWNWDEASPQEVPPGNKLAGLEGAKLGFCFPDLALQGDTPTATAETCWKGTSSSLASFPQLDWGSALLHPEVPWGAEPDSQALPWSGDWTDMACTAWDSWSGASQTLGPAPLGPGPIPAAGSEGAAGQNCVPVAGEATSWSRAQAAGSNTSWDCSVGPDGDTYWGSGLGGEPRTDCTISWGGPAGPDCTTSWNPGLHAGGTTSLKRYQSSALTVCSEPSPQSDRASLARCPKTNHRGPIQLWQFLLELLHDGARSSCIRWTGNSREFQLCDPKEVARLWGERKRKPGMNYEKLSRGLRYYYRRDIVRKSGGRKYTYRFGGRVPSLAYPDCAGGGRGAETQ
How it was run: as §1

ELF3 = target: T5, ELF3 (Homo sapiens, UniProt P78545 1-371); settings: protein: recombinant; tags: N-terminal GST; dsDNA, one strand shown
T5 sequence: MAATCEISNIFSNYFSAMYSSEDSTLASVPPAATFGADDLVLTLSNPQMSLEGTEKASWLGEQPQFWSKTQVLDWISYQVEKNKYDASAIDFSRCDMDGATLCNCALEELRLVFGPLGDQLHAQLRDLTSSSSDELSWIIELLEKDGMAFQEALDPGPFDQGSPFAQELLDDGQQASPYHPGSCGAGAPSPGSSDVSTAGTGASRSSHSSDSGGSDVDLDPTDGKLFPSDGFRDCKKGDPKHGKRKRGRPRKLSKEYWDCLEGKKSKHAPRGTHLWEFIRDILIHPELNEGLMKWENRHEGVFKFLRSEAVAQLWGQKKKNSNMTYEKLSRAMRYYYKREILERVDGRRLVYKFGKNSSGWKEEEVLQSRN
How it was run: as §1

CRX = CRX (Homo sapiens, UniProt O43186 1-299); settings: protein: recombinant; tags: N-terminal GST; dsDNA, one strand shown
How it was run: as §1

ETV1 = ETV1 (Homo sapiens, UniProt P50549 1-477); settings: protein: recombinant; tags: N-terminal GST; dsDNA, one strand shown
How it was run: as §1

ERF = target: T6, ERF (Homo sapiens, UniProt P50548 1-548); settings: protein: recombinant; tags: N-terminal GST; dsDNA, one strand shown
T6 sequence: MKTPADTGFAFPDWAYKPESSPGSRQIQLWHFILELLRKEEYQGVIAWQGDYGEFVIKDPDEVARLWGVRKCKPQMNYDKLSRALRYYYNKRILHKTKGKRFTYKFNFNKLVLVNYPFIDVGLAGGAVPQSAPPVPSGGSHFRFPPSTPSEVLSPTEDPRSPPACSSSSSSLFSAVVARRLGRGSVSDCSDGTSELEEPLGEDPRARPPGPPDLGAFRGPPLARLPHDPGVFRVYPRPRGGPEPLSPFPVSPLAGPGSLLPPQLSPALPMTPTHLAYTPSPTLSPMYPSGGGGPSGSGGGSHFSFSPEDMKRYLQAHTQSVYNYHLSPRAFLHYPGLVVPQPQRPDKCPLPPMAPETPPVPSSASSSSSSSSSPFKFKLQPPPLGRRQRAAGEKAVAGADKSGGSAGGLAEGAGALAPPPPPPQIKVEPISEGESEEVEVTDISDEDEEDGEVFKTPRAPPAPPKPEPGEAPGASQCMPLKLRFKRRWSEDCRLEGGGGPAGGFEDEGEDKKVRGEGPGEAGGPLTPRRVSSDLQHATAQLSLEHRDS
How it was run: as §1

ETV3L = target: T7, ETV3L (Homo sapiens, UniProt Q6ZN32 1-361); settings: protein: recombinant; tags: N-terminal GST; dsDNA, one strand shown
T7 sequence: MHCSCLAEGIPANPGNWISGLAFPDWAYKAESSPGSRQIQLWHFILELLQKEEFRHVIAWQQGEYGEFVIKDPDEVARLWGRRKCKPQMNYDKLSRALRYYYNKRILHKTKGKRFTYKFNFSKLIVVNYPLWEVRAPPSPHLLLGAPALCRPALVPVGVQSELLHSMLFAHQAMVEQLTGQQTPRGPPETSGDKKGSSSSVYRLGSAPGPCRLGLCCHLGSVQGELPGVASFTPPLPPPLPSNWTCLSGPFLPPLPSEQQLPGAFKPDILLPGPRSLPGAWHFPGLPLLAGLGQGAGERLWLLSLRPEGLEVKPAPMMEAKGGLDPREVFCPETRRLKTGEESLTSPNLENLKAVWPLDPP
How it was run: as §1

ETS2 = target: T8, ETS2 (Homo sapiens, UniProt P15036 1-469); settings: protein: recombinant; tags: N-terminal GST; dsDNA, one strand shown
T8 sequence: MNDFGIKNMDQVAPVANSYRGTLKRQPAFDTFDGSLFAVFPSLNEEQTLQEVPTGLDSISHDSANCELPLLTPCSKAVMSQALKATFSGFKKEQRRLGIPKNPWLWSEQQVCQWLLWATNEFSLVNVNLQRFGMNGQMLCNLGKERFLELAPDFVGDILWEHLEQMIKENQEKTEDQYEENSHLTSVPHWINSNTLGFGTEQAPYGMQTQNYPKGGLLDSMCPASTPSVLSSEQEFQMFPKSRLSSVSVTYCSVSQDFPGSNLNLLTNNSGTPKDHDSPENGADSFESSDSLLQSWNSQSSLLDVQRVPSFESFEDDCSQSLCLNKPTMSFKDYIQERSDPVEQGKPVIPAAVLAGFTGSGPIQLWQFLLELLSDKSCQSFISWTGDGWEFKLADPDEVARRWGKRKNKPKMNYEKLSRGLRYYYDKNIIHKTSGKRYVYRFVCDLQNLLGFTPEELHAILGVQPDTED
How it was run: as §1

SPDEF = target: T9, SPDEF (Homo sapiens, UniProt O95238 1-335); settings: protein: recombinant; tags: N-terminal GST; dsDNA, one strand shown
T9 sequence: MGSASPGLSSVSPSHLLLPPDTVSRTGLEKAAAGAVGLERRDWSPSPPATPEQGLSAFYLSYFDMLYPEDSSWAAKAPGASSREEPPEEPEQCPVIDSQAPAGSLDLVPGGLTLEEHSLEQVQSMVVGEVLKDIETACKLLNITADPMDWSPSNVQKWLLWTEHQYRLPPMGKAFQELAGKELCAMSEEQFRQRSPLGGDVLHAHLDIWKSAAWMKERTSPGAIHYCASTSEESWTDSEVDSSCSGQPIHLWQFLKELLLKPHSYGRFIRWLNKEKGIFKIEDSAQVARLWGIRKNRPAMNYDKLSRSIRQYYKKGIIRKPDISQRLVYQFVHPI
How it was run: as §1

ETV7 = target: T10, ETV7 (Homo sapiens, UniProt Q9Y603 1-341); settings: protein: recombinant; tags: N-terminal GST; dsDNA, one strand shown
T10 sequence: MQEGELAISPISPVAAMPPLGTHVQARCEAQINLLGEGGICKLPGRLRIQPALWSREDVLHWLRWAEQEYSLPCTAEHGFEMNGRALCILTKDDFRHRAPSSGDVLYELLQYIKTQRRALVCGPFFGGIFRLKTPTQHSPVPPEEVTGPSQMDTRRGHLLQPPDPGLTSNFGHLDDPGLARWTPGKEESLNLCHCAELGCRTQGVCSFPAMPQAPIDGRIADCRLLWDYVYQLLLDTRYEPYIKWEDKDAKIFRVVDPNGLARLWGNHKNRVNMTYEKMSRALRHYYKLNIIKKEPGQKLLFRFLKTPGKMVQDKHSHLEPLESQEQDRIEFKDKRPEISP
How it was run: as §1

ELF5 = target: T11, ELF5 (Homo sapiens, UniProt Q9UKW6-2 1-255); settings: protein: recombinant; tags: N-terminal GST; dsDNA, one strand shown
T11 sequence: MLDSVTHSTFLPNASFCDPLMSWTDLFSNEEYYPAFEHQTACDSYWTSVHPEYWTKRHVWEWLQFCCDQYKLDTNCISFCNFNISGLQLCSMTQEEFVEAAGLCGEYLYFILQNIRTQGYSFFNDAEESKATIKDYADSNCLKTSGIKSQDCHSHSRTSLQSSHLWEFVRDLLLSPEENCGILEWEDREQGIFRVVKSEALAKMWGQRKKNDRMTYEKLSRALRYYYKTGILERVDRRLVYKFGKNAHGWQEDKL
How it was run: as §1

ETV3 = target: T12, ETV3 (Homo sapiens, UniProt P41162-2 1-143); settings: protein: recombinant; tags: N-terminal GST; dsDNA, one strand shown
T12 sequence: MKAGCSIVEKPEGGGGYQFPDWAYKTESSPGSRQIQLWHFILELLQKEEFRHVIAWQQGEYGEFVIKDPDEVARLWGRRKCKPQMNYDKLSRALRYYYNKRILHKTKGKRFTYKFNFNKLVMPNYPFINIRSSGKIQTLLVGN
How it was run: as §1

ETV6 = ETV6 (Homo sapiens, UniProt P41212 1-452); settings: protein: recombinant; tags: N-terminal GST; dsDNA, one strand shown
How it was run: as §1

Sequence of ETV5 (P41161 whole entry): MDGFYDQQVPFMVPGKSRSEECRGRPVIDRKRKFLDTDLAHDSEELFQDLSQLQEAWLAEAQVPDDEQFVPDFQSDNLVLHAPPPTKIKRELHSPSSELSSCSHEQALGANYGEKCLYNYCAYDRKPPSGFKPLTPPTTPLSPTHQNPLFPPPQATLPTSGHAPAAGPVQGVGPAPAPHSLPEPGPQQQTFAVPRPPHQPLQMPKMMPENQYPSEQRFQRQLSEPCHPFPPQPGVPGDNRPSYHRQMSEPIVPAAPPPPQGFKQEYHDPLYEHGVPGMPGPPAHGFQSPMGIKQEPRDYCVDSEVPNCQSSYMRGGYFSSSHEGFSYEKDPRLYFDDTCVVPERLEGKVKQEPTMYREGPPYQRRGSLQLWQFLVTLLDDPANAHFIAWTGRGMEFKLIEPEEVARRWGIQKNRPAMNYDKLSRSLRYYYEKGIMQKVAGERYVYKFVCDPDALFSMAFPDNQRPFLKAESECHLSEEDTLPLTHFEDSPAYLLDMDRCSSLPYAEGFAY
Sequence of ETV6 (P41212 whole entry): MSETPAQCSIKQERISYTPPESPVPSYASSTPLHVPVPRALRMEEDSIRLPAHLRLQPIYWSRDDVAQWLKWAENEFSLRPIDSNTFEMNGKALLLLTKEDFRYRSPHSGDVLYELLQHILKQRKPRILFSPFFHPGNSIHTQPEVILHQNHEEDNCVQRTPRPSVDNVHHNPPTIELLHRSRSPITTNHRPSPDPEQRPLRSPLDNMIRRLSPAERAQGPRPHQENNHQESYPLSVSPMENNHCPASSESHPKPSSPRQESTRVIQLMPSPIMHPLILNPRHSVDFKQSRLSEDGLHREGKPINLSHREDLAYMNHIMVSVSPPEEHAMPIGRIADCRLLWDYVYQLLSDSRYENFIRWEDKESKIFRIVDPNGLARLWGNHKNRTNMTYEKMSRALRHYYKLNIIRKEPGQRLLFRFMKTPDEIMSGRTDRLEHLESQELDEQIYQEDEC
Sequence of ETV1 (P50549 whole entry): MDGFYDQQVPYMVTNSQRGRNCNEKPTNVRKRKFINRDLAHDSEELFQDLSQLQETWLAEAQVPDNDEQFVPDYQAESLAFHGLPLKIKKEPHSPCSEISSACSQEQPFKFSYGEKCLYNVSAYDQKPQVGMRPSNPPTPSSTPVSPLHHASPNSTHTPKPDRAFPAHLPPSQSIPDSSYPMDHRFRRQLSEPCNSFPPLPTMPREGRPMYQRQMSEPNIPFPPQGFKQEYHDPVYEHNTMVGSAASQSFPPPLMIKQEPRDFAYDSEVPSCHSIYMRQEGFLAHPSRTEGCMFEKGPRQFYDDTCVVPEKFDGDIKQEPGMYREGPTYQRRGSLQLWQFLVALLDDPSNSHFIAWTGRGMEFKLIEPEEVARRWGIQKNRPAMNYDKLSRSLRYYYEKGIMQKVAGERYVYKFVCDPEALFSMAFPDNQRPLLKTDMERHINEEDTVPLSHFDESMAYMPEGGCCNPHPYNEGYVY
Sequence of ELF4 (Q99607 whole entry): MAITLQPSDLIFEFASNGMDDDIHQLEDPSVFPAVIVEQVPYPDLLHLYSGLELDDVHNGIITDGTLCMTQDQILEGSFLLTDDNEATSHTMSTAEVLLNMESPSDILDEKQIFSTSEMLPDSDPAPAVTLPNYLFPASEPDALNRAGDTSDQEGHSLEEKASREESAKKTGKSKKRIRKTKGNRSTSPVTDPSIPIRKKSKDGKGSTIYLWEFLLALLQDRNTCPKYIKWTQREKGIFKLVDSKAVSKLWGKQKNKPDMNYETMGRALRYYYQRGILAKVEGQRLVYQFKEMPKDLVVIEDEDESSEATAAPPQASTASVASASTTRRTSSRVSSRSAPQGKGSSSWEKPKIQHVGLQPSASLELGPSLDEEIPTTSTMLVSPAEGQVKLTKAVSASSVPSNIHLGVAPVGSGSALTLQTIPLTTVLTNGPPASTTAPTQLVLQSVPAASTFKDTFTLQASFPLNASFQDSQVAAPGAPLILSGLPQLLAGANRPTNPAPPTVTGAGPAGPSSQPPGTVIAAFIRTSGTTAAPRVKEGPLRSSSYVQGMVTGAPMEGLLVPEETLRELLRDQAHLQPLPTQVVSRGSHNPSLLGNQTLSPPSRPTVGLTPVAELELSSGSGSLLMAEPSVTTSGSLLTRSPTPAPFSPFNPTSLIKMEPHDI
Sequence of HSF1 (Q00613 whole entry): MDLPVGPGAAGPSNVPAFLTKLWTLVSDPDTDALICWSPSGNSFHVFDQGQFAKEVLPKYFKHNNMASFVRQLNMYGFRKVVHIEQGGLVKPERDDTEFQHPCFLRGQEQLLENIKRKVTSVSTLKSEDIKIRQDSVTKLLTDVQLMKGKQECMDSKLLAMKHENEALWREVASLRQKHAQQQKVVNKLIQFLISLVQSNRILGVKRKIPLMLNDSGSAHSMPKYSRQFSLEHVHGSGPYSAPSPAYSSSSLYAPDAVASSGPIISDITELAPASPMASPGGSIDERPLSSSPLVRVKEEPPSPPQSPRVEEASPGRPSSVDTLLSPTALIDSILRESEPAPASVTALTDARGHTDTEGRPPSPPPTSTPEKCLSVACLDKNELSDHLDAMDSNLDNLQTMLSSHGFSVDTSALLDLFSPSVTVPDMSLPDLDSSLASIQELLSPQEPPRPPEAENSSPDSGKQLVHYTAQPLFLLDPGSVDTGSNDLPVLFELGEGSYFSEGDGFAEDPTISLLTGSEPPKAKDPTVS
Sequence of CRX (O43186 whole entry): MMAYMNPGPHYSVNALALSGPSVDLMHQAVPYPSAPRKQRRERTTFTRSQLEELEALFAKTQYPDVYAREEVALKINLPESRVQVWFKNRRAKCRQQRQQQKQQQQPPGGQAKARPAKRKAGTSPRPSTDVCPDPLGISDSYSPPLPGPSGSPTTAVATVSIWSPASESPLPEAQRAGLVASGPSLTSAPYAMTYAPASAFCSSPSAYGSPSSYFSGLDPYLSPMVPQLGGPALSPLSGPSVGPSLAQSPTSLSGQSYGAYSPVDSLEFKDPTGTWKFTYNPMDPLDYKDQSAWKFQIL

Q: With GCTCGC as the sequence, how does the binding signal (FEV) read?
A: Its binding signal is 1.42 fold enrichment (6-mer frequency, TF over GST control).

Q: And the binding signal (ETV5)?
A: Its binding signal is 1.32 fold enrichment (6-mer frequency, TF over GST control).

Q: And the binding signal (HSF1)?
A: Its binding signal is 1.25 fold enrichment (6-mer frequency, TF over GST control).

Q: What about the binding signal (SPIC) of the same sequence?
A: The binding signal was 1.44 fold enrichment (6-mer frequency, TF over GST control).

Q: What about the binding signal (ELF4) of the same sequence?
A: The binding signal was 1.28 fold enrichment (6-mer frequency, TF over GST control).

Q: And the binding signal (ELK4)?
A: Its binding signal is 1.52 fold enrichment (6-mer frequency, TF over GST control).

Q: And the binding signal (ETV2)?
A: The binding signal was 1.17 fold enrichment (6-mer frequency, TF over GST control).

Q: And the binding signal (ELF3)?
A: Its binding signal is 1.51 fold enrichment (6-mer frequency, TF over GST control).

Q: And the binding signal (CRX)?
A: The binding signal was 1.12 fold enrichment (6-mer frequency, TF over GST control).

Q: What about the binding signal (ETV1) of the same sequence?
A: Its binding signal is 1.37 fold enrichment (6-mer frequency, TF over GST control).

Q: And the binding signal (ERF)?
A: Its binding signal is 1.36 fold enrichment (6-mer frequency, TF over GST control).

Q: What about the binding signal (ETV3L) of the same sequence?
A: Its binding signal is 1.35 fold enrichment (6-mer frequency, TF over GST control).

Q: What about the binding signal (ETS2) of the same sequence?
A: Its binding signal is 1.45 fold enrichment (6-mer frequency, TF over GST control).

Q: And the binding signal (SPDEF)?
A: The binding signal was 1.29 fold enrichment (6-mer frequency, TF over GST control).

Q: And the binding signal (ETV7)?
A: The binding signal was 1.21 fold enrichment (6-mer frequency, TF over GST control).

Q: And the binding signal (ELF5)?
A: Its binding signal is 1.31 fold enrichment (6-mer frequency, TF over GST control).

Q: And the binding signal (ETV3)?
A: Its binding signal is 1.35 fold enrichment (6-mer frequency, TF over GST control).

Q: What about the binding signal (ETV6) of the same sequence?
A: The binding signal was 1.35 fold enrichment (6-mer frequency, TF over GST control).
